Results on 16 compounds are retold here after ChEMBL document CHEMBL3988442, “University of Dundee, Small-Polar-MMV Screening Library” (2021).

Test [1] addresses T1, Aspartate--tRNA(Asp/Asn) ligase (Mycobacterium tuberculosis (strain ATCC 25618 / H37Rv)) (UniProt P9WFW3).
T1 sequence (whole entry): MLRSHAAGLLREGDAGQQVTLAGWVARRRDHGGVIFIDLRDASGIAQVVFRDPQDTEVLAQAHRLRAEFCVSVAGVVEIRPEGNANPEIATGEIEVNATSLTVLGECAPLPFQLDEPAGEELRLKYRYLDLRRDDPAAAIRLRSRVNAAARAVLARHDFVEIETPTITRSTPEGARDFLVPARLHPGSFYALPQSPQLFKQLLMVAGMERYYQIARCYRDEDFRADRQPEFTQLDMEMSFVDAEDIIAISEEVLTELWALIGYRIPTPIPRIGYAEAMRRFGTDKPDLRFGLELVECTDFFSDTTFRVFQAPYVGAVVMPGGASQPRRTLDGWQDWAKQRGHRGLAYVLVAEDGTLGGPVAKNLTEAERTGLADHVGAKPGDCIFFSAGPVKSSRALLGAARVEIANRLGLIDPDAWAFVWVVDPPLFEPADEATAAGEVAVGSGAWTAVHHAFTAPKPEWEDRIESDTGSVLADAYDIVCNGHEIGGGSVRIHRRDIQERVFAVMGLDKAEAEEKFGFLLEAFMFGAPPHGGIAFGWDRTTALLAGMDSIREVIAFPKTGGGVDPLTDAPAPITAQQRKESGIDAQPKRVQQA
Description: Assay for Asp RNA synthetase-1 from Mycobacterium tuberculosis. The class given is functional. Details: scale not given: direction of the effect not stated beside the values. Particulars: 30 µM.

The target in test [2] is Shiga toxin 2 (Escherichia coli O157:H7) (UniProt P09385+P09386). Briefly: E. coli 0.157:H7 Shiga Toxin SOP - stx2 screening assay. Type of test: functional. More on the design: scale not given: direction of the effect not stated beside the values. Particulars: 30 µM.

In the case of `COc1cccc(CCC2CCCN(C(=O)C3=NN(C)C(=O)CC3)C2)c1` (configuration not stated), the Percent Effect is 1.75% in test [1] and -7.25% in test [2].
Turning to `COCCO[C@H]1CCN(C(=O)c2cc(C)on2)[C@H]1Cc1ccccc1`, the Percent Effect is -1.39% in test [1] and -1.24% in test [2].
As to `CCCN1CCN(C(=O)C(C)n2cc(Br)cn2)CC1` (configuration not stated), the Percent Effect in test [1] was 5.74%; in test [2] it was -31.6%.
For the compound `CC(=O)N1CCCC1c1nnc2n1CCCCC2` (configuration not stated), the Percent Effect in test [1] was -0.915%; in test [2], 0.261%.
`CCS(=O)(=O)N1CCO[C@H]2[C@H](OCC3CCCC3)CC[C@@H]21`: the Percent Effect in test [1] is -2.82%; in test [2], -8.34%.
In the case of `CCC(CC)C(O)CNC(=O)Nc1cc(C)nn1C` (configuration not stated), the Percent Effect in test [1] was -1.77%; in test [2], -3.6%.
Take `Cc1ccc([C@@H]2CN(S(=O)(=O)N(C)C)C[C@H]2N(C)C)cc1`: the Percent Effect in test [1] was determined as 2.81%; in test [2] it was 5.3%.
With `COCC(=O)NCc1cc(=O)n2c(n1)CN(Cc1ccsc1)CCC2`, the Percent Effect in test [1] turned out to be 5.55%; in test [2], 10%.
Turning to `O=C(NCCC1=CCCCC1)C1CCN(c2ccc3nncn3n2)CC1`, the Percent Effect in test [1] was -1.42%; in test [2] it was -16.7%.
For `CC(C)NC(=O)N1CCN(S(=O)(=O)C2CC2)CC2(CNC(=O)C2)C1` (configuration not stated), the figures for the Percent Effect in test [1] and in test [2] were -2.4% and -12.6%, respectively.
`COCCN1CCN(CCS(=O)(=O)C(F)(F)F)CC1C` (configuration not stated): the Percent Effect in test [1] was -2.33%; in test [2], 96.7%.
The like results for `CCOC(CC)C(=O)NCCC(=O)N1CCN(c2ncccn2)CC1` (configuration not stated) were, in that order, 1.17% and -0.0687%.
`CC(C)c1cc(NCC(O)c2ccc(F)cc2)n2nccc2n1` (configuration not stated): the Percent Effect in test [1] was -1.84%; in test [2], 7.39%.
On to `COC(=O)c1cc(OCC2CCC2)cc(C(=O)N[C@H]2CC[C@H](O)CC2)c1`, for which the figures for the Percent Effect in test [1] and in test [2] were 9.23% and -30.2%, respectively.
On to `COc1cnc(C2(O)CCN(C(=O)c3ccncc3)CC2)c(OC)n1`, for which the results for the Percent Effect in test [1] and in test [2] were -2.63% and -1.51%, respectively.
Turning to `O=C(NCCNc1cnccn1)N1CCN(Cc2cccnc2)CC1`, the results for the Percent Effect in test [1] and in test [2] were -4.35% and -68.8%, respectively.
